According to PubChem BioAssay AID1159580 (chemical genetic matrix, 2015):
In all, about 5,500 compounds went through this assay and about 2,000 (36%) were called active. About 18% were inconclusive and are not listed. Cut-off read from the data, not from the text of the source: active = normalized growth mostly below about 0.91 (no sharp cut-off); inconclusive = no clear call, values can overlap the other calls; inactive = mostly above about 0.92. This is one part of the list.

Assay: chemical genetic growth profiling, strain panel (AID 1159580);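 note: tested at 20 µM; growth read once vehicle control cultures reached saturation at 30 °C; 1 = growth at the plate median or of vehicle wells; lower values mean less growth of the strain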
Conditions: growth OD

Measured: normalized growth

CC1(C)S[C@@H]2[C@H](NC(=O)[C@H](NC(=O)N3CCNC3=O)c3ccccc3)C(=O)N2C1C(=O)O (stereo partly drawn)
inactive: S. cerevisiae deletion strains, locus YJR075W, strain HOC1, hits give low values 1.01 | S. cerevisiae deletion strains, locus YKL009W, strain mrt4, hits give low values 0.967 | S. cerevisiae deletion strains, locus YKL068W, hits give low values 0.979 | S. cerevisiae deletion strains, locus YKL085W, strain MDH1 (second series), hits give low values 0.998 | S. cerevisiae deletion strains, locus YKL085W, strain MDH1, hits give low values 0.998 | S. cerevisiae deletion strains, locus YKL160W, strain elf1, hits give low values 0.957 | S. cerevisiae deletion strains, locus YKL190W, strain CNB1, hits give low values 0.995 | S. cerevisiae deletion strains, locus YKR001C, strain vps1, hits give low values 1 | S. cerevisiae deletion strains, locus YKR026C, strain gcn3, hits give low values 0.999 | S. cerevisiae deletion strains, locus YKR091W, strain srl3, hits give low values 0.974 | S. cerevisiae deletion strains, locus YLL001W, strain dnm1, hits give low values 0.957 | S. cerevisiae deletion strains, locus YLL026W, hits give low values 0.984 | S. cerevisiae deletion strains, locus YLL041C, strain sdh2, hits give low values 0.983 | S. cerevisiae deletion strains, locus YLR027C, strain aat2, hits give low values 0.976 | S. cerevisiae deletion strains, locus YLR039C, strain RIC1, hits give low values 1 | S. cerevisiae deletion strains, locus YLR058C, strain SHM2, hits give low values 0.989 | S. cerevisiae deletion strains, locus YLR102C, strain apc9, hits give low values 0.992 | S. cerevisiae deletion strains, locus YLR113W, strain HOG1, hits give low values 0.956 | S. cerevisiae deletion strains, locus YLR221C, strain rsa3, hits give low values 0.964 | S. cerevisiae deletion strains, locus YLR258W, strain gsy2, hits give low values 0.988 | S. cerevisiae deletion strains, locus YLR262C, strain YPT6 (second series), hits give low values 0.958 | S. cerevisiae deletion strains, locus YLR262C, strain YPT6, hits give low values 0.98 | S. cerevisiae deletion strains, locus YLR268W, strain sec22, hits give low values 0.993 | S. cerevisiae deletion strains, locus YLR320W, strain mms22, hits give low values 0.956 | S. cerevisiae deletion strains, locus YLR330W, strain CHS5, hits give low values 0.997 | S. cerevisiae deletion strains, locus YLR342W, strain FKS1 (second series), hits give low values 1.01 | S. cerevisiae deletion strains, locus YLR342W, strain FKS1, hits give low values 0.993 | S. cerevisiae deletion strains, locus YLR357W, strain rsc2, hits give low values 0.977 | S. cerevisiae deletion strains, locus YLR370C, strain arc18, hits give low values 0.98 | S. cerevisiae deletion strains, locus YLR371W, strain rom2, hits give low values 0.997 | S. cerevisiae deletion strains, locus YLR384C, strain iki3, hits give low values 0.976 | S. cerevisiae deletion strains, locus YLR418C, strain cdc73, hits give low values 0.995 | S. cerevisiae deletion strains, locus YML016C, strain PPZ1, hits give low values 1 | S. cerevisiae deletion strains, locus YML032C, strain rad52, hits give low values 1.01 | S. cerevisiae deletion strains, locus YML120C, strain ndi1, hits give low values 0.959 | S. cerevisiae deletion strains, locus YML124C, strain tub3, hits give low values 0.996 | S. cerevisiae deletion strains, locus YMR058W, strain fet3, hits give low values 0.973 | S. cerevisiae deletion strains, locus YMR078C, strain ctf18, hits give low values 0.98 | S. cerevisiae deletion strains, locus YMR125W, strain sto1, hits give low values 1 | S. cerevisiae deletion strains, locus YMR129W, hits give low values 0.991 | S. cerevisiae deletion strains, locus YMR205C, strain PFK2, hits give low values 0.954 | S. cerevisiae deletion strains, locus YMR223W, strain ubp8, hits give low values 0.962 | S. cerevisiae deletion strains, locus YMR231W, strain pep5, hits give low values 0.985 | S. cerevisiae deletion strains, locus YMR307W, strain GAS1, hits give low values 1.08 | S. cerevisiae deletion strains, locus YNL067W, strain RPL9B, hits give low values 1.02 | S. cerevisiae deletion strains, locus YNL071W, strain lat1, hits give low values 0.989 | S. cerevisiae deletion strains, locus YNL128W, strain TEP1, hits give low values 0.991 | S. cerevisiae deletion strains, locus YNL183C, strain NPR1, hits give low values 0.942 | S. cerevisiae deletion strains, locus YNL209W, strain ssb2, hits give low values 0.989 | S. cerevisiae deletion strains, locus YNL233W, strain BNI4, hits give low values 1.04 | S. cerevisiae deletion strains, locus YNL248C, strain rpa49, hits give low values 0.993 | S. cerevisiae deletion strains, locus YNL250W, strain rad50, hits give low values 0.975 | S. cerevisiae deletion strains, locus YNL271C, strain bni1, hits give low values 1 | S. cerevisiae deletion strains, locus YNL298W, strain CLA4, hits give low values 0.978 | S. cerevisiae deletion strains, locus YNL307C, strain MCK1, hits give low values 0.994 | S. cerevisiae deletion strains, locus YNL322C, strain KRE1 (second series), hits give low values 0.983 | S. cerevisiae deletion strains, locus YNL322C, strain KRE1, hits give low values 0.993 | S. cerevisiae deletion strains, locus YNR049C, strain mso1, hits give low values 0.975 | S. cerevisiae deletion strains, locus YNR052C, strain pop2, hits give low values 0.986 | S. cerevisiae deletion strains, locus YOL006C, strain TOP1, hits give low values 1.04 | S. cerevisiae deletion strains, locus YOL012C, strain htz1 1.4 | S. cerevisiae deletion strains, locus YOL147C, strain pex11, hits give low values 0.985 | S. cerevisiae deletion strains, locus YOR001W, strain rrp6, hits give low values 0.981 | S. cerevisiae deletion strains, locus YOR061W, strain CKA2, hits give low values 1 | S. cerevisiae deletion strains, locus YOR069W, strain VPS5, hits give low values 0.988 | S. cerevisiae deletion strains, locus YOR070C, strain gyp1, hits give low values 0.992 | S. cerevisiae deletion strains, locus YOR080W, strain dia2, hits give low values 0.969 | S. cerevisiae deletion strains, locus YOR083W, strain WHI5, hits give low values 0.957 | S. cerevisiae deletion strains, locus YOR106W, strain vam3, hits give low values 0.951 | S. cerevisiae deletion strains, locus YOR136W, strain idh2, hits give low values 0.996 | S. cerevisiae deletion strains, locus YOR144C, strain elg1, hits give low values 1.01 | S. cerevisiae deletion strains, locus YOR184W, strain ser1, hits give low values 0.991 | S. cerevisiae deletion strains, locus YOR231W, strain MKK1, hits give low values 0.975 | S. cerevisiae deletion strains, locus YOR265W, strain rbl2, hits give low values 0.983 | S. cerevisiae deletion strains, locus YOR270C, strain vph1, hits give low values 0.968 | S. cerevisiae deletion strains, locus YOR290C, strain snf2, hits give low values 0.936 | S. cerevisiae deletion strains, locus YOR316C, strain cot1, hits give low values 0.99 | S. cerevisiae deletion strains, locus YPL051W, strain arl3, hits give low values 0.99 | S. cerevisiae deletion strains, locus YPL078C, strain atp4, hits give low values 0.974 | S. cerevisiae deletion strains, locus YPL106C, strain sse1, hits give low values 0.944 | S. cerevisiae deletion strains, locus YPL240C, strain hsp82, hits give low values 0.985 | S. cerevisiae deletion strains, locus YPL256C, strain CLN2, hits give low values 0.955 | S. cerevisiae deletion strains, locus YPR119W, strain clb2, hits give low values 0.997 | S. cerevisiae deletion strains, locus YPR141C, strain kar3, hits give low values 0.989 | S. cerevisiae deletion strains, locus YPR163C, strain tif3, hits give low values 0.975 | S. cerevisiae deletion strains, locus YPR167C, strain met16, hits give low values 0.985 | S. cerevisiae deletion strains, strain wtn01, hits give low values 1 | S. cerevisiae strains, strain wild type, hits give low values 1
